Consider 9 molecules from PubChem BioAssay (NCI).

Experiment in all cases: NCI-60 one-dose screen, 48 h (100 = growth as untreated, 0 = no growth, -100 = all killed)
For one test, the system named is SK-MEL-2 melanoma. Conditions: 10 µM unless noted.
Another test deals with EKVX NSCLC. To be noted: 10 µM unless noted.
The next test concerns SN12C renal. To be noted: 10 µM unless noted.
The next test deals with ACHN renal. To be noted: 10 µM unless noted.
A further test concerns CAKI-1 renal. Conditions: 10 µM.
Another test deals with A498 renal. To be noted: 10 µM unless noted.
The subject of another test is CCRF-CEM leukemia. To be noted: 10 µM unless noted.
In the next test the test system is MOLT-4 leukemia. To be noted: 10 µM unless noted.
The subject of a further test is SR leukemia. Conditions: 10 µM unless noted.
In another test the test system is RPMI-8226 leukemia. Conditions: 10 µM unless noted.
Another test concerns OVCAR-8 ovarian. To be noted: 10 µM unless noted.
Another test relates to OVCAR-5 ovarian. To be noted: 10 µM unless noted.
A further test concerns OVCAR-4 ovarian. Conditions: 10 µM unless noted.
Another test deals with SK-OV-3 ovarian. To be noted: 10 µM unless noted.
Another test relates to IGROV1 ovarian. To be noted: 10 µM unless noted.
The test system of a further test is OVCAR-3 ovarian. To be noted: 10 µM unless noted.
A further test deals with NCI/ADR-RES ovarian. Conditions: 10 µM unless noted.
A further test concerns UO-31 renal. To be noted: 10 µM unless noted.
The test system of another test is TK-10 renal. Conditions: 10 µM unless noted.
A further test deals with HS 578T breast. Conditions: 10 µM unless noted.

Compounds without any hit were thinned out: in the full panel of roughly 83,000, 20% have a hit.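 Compound tested at a single concentration for 48 hours in 96-well plates; a percent growth value below 10 was scored as active.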 Values without a mark were called inactive. Calls of active or inactive are those of the source.

As to `O=C(Nc1ccc(-n2ccc3c(NC(=O)c4ccccc4)ncnc32)cc1)Nc1cccc(Cl)c1Cl`, the growth in the test on SK-MEL-2 melanoma was -39.1% (active); in the test on EKVX NSCLC it was -5.65% (active); in the test on SN12C renal, -31.9% (active); in the test on ACHN renal, -20.4% (active); with CAKI-1 renal it was -26% (active); in the test with A498 renal, 12%. Moreover, the growth in the test on CCRF-CEM leukemia is 16.5%; in the test on MOLT-4 leukemia, 25.5%; with SR leukemia, 21.8%; with RPMI-8226 leukemia it was 10.2%; with OVCAR-8 ovarian, 13.4%; in the test with OVCAR-5 ovarian it was 17.5%. Besides, the growth in the test on OVCAR-4 ovarian was -74.3% (active); in the test with SK-OV-3 ovarian, -14.8% (active); in the test on IGROV1 ovarian it was -3.19% (active); with OVCAR-3 ovarian, -41.7% (active); in the test with NCI/ADR-RES ovarian it was 4.77% (active).

Consider `C[C@@H]1CC2C3C[C@H](F)C4=CC(=O)C=C[C@]4(C)[C@@]3(F)[C@@H](O)C[C@]2(C)[C@@]1(O)C(=O)CO` (stereo not given in full), for which the growth was 94.2% in the test with SK-MEL-2 melanoma; 64.9% with EKVX NSCLC; 71.6% in the test on UO-31 renal; 102% with TK-10 renal; 75.8% in the test on CAKI-1 renal; 123% in the test with A498 renal. For the same molecule, the growth with CCRF-CEM leukemia is 40%; in the test on MOLT-4 leukemia, 76.8%; with SR leukemia, 99%; in the test with RPMI-8226 leukemia it was 64.8%; in the test on OVCAR-8 ovarian, 82.1%; with OVCAR-4 ovarian, 113%. Besides, the growth was 65.6% in the test on SK-OV-3 ovarian; 99.8% in the test on IGROV1 ovarian; 113% in the test on OVCAR-3 ovarian; 112% with HS 578T breast; 83.1% in the test with NCI/ADR-RES ovarian.

As for `COc1ccc2c(c1)C(=O)/C(=C/c1cccc(OCC(=O)c3ccccc3)c1)O2`, the growth in the test on SK-MEL-2 melanoma is 75.1%; in the test with EKVX NSCLC, 82.1%; with TK-10 renal, 30.7%; in the test on ACHN renal it was 45.1%; with CAKI-1 renal, -98.1% (active); in the test on A498 renal it was 117%. The growth in the test with CCRF-CEM leukemia was -39.3% (active); in the test with MOLT-4 leukemia, -52.4% (active); with RPMI-8226 leukemia, -49.6% (active); in the test on OVCAR-8 ovarian, -29.9% (active); with OVCAR-5 ovarian it was 37.8%; with OVCAR-4 ovarian, -55.1% (active). Moreover, the growth in the test on SK-OV-3 ovarian is 121%; in the test with OVCAR-3 ovarian it was -84.4% (active); with HS 578T breast, 52%; in the test on NCI/ADR-RES ovarian, 65.1%.

Regarding `C=C1c2c(Cl)ccc(O)c2C(O)=C2C(=O)[C@]3(O)C(O)=C(C(N)=O)C(=O)[C@@H](N(C)C)[C@@H]3[C@@H](O)[C@H]12`, the growth in the test on SK-MEL-2 melanoma was -10.9% (active); in the test with EKVX NSCLC it was 36.4%; in the test on TK-10 renal, 7.64% (active); in the test with CAKI-1 renal it was 3.62% (active); in the test on A498 renal it was -10% (active); in the test on CCRF-CEM leukemia it was 4.46% (active). Further, the growth with MOLT-4 leukemia is -11.5% (active); in the test on SR leukemia, -8.97% (active); with RPMI-8226 leukemia it was 13.2%; with OVCAR-8 ovarian it was 9.79% (active); with OVCAR-4 ovarian it was 23.7%; in the test with SK-OV-3 ovarian, 11.2%. For the same molecule, the growth was -2.89% (active) in the test on IGROV1 ovarian, -16.2% (active) in the test with OVCAR-3 ovarian, 5.86% (active) with HS 578T breast and 61.2% in the test on NCI/ADR-RES ovarian.

Consider `COc1cc(NC(C)CCCN2C(=O)c3ccccc3C2=O)c2ncccc2c1OC` (stereo not given), for which the growth with SK-MEL-2 melanoma was 94.8%; in the test with EKVX NSCLC, 69%; in the test on UO-31 renal, 59.4%; in the test on TK-10 renal it was 93.6%; in the test with ACHN renal, 97.9%; with A498 renal, 104%. In addition, the growth with CCRF-CEM leukemia was -26.9% (active); with MOLT-4 leukemia it was -67.5% (active); in the test with SR leukemia, 35.4%; in the test with RPMI-8226 leukemia, 55.5%; in the test on OVCAR-8 ovarian it was 85.5%; with OVCAR-5 ovarian, 99.1%. For the same molecule, the growth with OVCAR-4 ovarian is 50.8%; in the test with SK-OV-3 ovarian it was 92.5%; in the test on IGROV1 ovarian, 63.6%; in the test with HS 578T breast, 95.7%; with NCI/ADR-RES ovarian, 90.6%.

As to `CCc1c(C)c2cc3c(c(C)c2oc1=O)OCC(=O)N3`, the growth with SK-MEL-2 melanoma is 77.5%; with EKVX NSCLC, 35.9%; in the test with TK-10 renal, 15.1%; in the test with A498 renal, 43.6%; in the test with CCRF-CEM leukemia it was 84.3%; in the test with MOLT-4 leukemia, 80.7%. Further, the growth in the test with SR leukemia was 4.96% (active); in the test with RPMI-8226 leukemia, 90.9%; in the test on OVCAR-8 ovarian it was 74.6%; in the test on OVCAR-5 ovarian it was 77.9%; with OVCAR-4 ovarian, 79.5%; with IGROV1 ovarian it was 51.7%. For the same molecule, the figures for the growth in the test on OVCAR-3 ovarian, with HS 578T breast and in the test with NCI/ADR-RES ovarian were 73.8%, 59.5% and 75.1%, respectively.

For the molecule `C=C1C(=O)O[C@H]2[C@H]1CC/C(COC(=O)c1ccc3ccccc3c1)=C\CC[C@@]1(C)O[C@@H]21`, the growth with SK-MEL-2 melanoma is -70.4% (active); with EKVX NSCLC it was -75.5% (active); in the test on UO-31 renal, -98.9% (active); in the test on TK-10 renal, -95.9% (active); with ACHN renal, -100% (active); in the test on A498 renal it was 64.1%. The growth was -22.9% (active) in the test on CCRF-CEM leukemia; -14.1% (active) in the test on MOLT-4 leukemia; -19.4% (active) in the test with SR leukemia; -39.3% (active) in the test with RPMI-8226 leukemia; -21.4% (active) in the test with OVCAR-8 ovarian; -52.9% (active) in the test on OVCAR-5 ovarian. In addition, the growth with OVCAR-4 ovarian was -36.7% (active); in the test on SK-OV-3 ovarian, 82.6%; with IGROV1 ovarian it was -75.1% (active); in the test on OVCAR-3 ovarian it was -93.1% (active); with HS 578T breast, 3.13% (active); with NCI/ADR-RES ovarian, -37.7% (active).

Consider `CN1C(=O)C2(SCC(C(=O)NCC(=O)OC(C)(C)C)N2C(=O)C2CCCCC2)c2ccccc21` (stereo not given), for which the growth in the test on SK-MEL-2 melanoma was 86.9%; in the test with EKVX NSCLC it was 96.6%; in the test with UO-31 renal it was 84%; with TK-10 renal, 103%; with ACHN renal, 99.8%; in the test on A498 renal, 83.5%. The growth in the test on CCRF-CEM leukemia is 96.3%; in the test on MOLT-4 leukemia, 92.6%; in the test on SR leukemia, 110%; in the test with RPMI-8226 leukemia, 90.5%; with OVCAR-8 ovarian, 96%; with OVCAR-5 ovarian, 104%. Also, the growth in the test on OVCAR-4 ovarian is 100%; in the test on SK-OV-3 ovarian, 99.8%; with IGROV1 ovarian, 101%; in the test on OVCAR-3 ovarian it was 107%; in the test on HS 578T breast, 97.5%.

For the molecule `Cc1ccc(NC(=O)CN2CCOCC2)cc1Cl`, the growth with SK-MEL-2 melanoma was 95.1%; in the test with EKVX NSCLC, 93.2%; in the test with UO-31 renal, 90.4%; with TK-10 renal, 95.6%; with A498 renal, 61.3%; in the test with CCRF-CEM leukemia, 78.9%. For the same molecule, the growth is 90.2% in the test on MOLT-4 leukemia; 82.3% with SR leukemia; 93.3% in the test on RPMI-8226 leukemia; 92% in the test on OVCAR-8 ovarian; 99.9% in the test with OVCAR-5 ovarian; 94.7% in the test on OVCAR-4 ovarian. The growth in the test with SK-OV-3 ovarian is 90.1%; in the test with IGROV1 ovarian, 107%; with OVCAR-3 ovarian, 104%; in the test on HS 578T breast, 98.7%; in the test with NCI/ADR-RES ovarian it was 103%.
